Data taken from PubChem BioAssay AID1159580 (chemical genetic matrix, 2015).
Where “and” joins values, the source holds several entries; their conditions need not be identical. Identical values can stand only once. About 2,000 (36%) of roughly 5,500 compounds were called active. Inconclusive results (about 18%) are left out. Rule as the data show it: active = normalized growth mostly below about 0.91 (no sharp cut-off); inconclusive = no clear call, values can overlap the other calls; inactive = mostly above about 0.92. Some of the results follow.

Test: chemical genetic growth profiling, strain panel (AID 1159580);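 also: tested at 20 µM; growth read once vehicle control cultures reached saturation at 30 °C; 1 = growth at the plate median or of vehicle wells; lower values mean less growth of the strain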
Conditions: S. cerevisiae deletion strains, growth OD

Measured: normalized growth

COc1ccc(C(=O)CC(=O)c2ccc(C(C)(C)C)cc2)cc1
inactive: locus YAL013W, strain DEP1, active compounds read low 0.998 | locus YAL021C, strain ccr4, active compounds read low 0.999 | locus YAL026C, strain drs2, active compounds read low 0.996 | locus YAL030W, strain snc1, active compounds read low 0.993 | locus YBL061C, strain skt5, active compounds read low 0.99 | locus YBR009C, strain hhf1, active compounds read low 0.976 | locus YBR021W, strain FUR4, active compounds read low 0.979 | locus YBR023C, strain chs3, active compounds read low 0.987 | locus YBR171W, strain sec66, active compounds read low 1.03 | locus YBR229C, strain ROT2, active compounds read low 0.997 | locus YBR231C, strain swc5, active compounds read low 0.997 | locus YBR279W, strain paf1, active compounds read low 0.991 | locus YCL011C, strain gbp2, active compounds read low 0.995 | locus YCL016C, strain dcc1, active compounds read low 0.984 | locus YCL029C, strain bik1, active compounds read low 1.01 | locus YCL069W, strain vba3, active compounds read low 0.993 | locus YCR088W, strain abp1, active compounds read low 0.99 | locus YDL005C, strain med2, active compounds read low 0.983 | locus YDL035C, strain GPR1, active compounds read low 0.954 | locus YDL040C, strain nat1, active compounds read low 0.98 | locus YDL074C, strain BRE1, active compounds read low 0.933 | locus YDL101C, strain DUN1, active compounds read low 0.99 | locus YDL134C, strain PPH21, active compounds read low 1.01 | locus YDL185W, strain tfp1, active compounds read low 1 | locus YDL192W, strain arf1, active compounds read low 1 | locus YDR001C, strain nth1, active compounds read low 0.995 | locus YDR069C, strain doa4, active compounds read low 0.989 | locus YDR101C, strain arx1, active compounds read low 1 | locus YDR137W, strain rgp1, active compounds read low 0.918 | locus YDR150W, strain NUM1, active compounds read low 0.999 | locus YDR159W, strain sac3, active compounds read low 1.01 | locus YDR162C, strain NBP2, active compounds read low 0.851 | locus YDR195W, strain ref2 1.01 | locus YDR297W, strain sur2, active compounds read low 1 | locus YDR318W, strain mcm21, active compounds read low 0.994 | locus YDR334W, strain swr1, active compounds read low 1.02 | locus YDR335W, strain msn5, active compounds read low 1 | locus YDR388W, active compounds read low 1.01 | locus YDR392W, strain spt3, active compounds read low 1.02 | locus YDR502C, strain sam2, active compounds read low 1.01 | locus YEL003W, strain gim4, active compounds read low 0.992 | locus YEL037C, strain rad23, active compounds read low 0.992 | locus YEL061C, strain CIN8 (second series), active compounds read low 0.976 | locus YEL061C, strain CIN8, active compounds read low 0.96 | locus YER015W, strain faa2, active compounds read low 0.997 | locus YER016W, strain bim1, active compounds read low 0.983 | locus YER110C, active compounds read low 1.01 | locus YER111C, strain swi4, active compounds read low 0.995 | locus YER155C, strain BEM2 (second series), active compounds read low 1.01 | locus YER155C, strain BEM2, active compounds read low 0.94 | locus YER167W, strain BCK2, active compounds read low 0.987 | locus YFR010W, strain ubp6, active compounds read low 1 | locus YGL078C, strain dbp3, active compounds read low 0.996 | locus YGL086W, strain mad1, active compounds read low 0.991 | locus YGL167C, strain pmr1, active compounds read low 0.982 | locus YGL173C, strain kem1, active compounds read low 0.989 | locus YGL227W, strain vid30, active compounds read low 0.982 | locus YGL240W, strain doc1, active compounds read low 0.986 | locus YGL248W, strain PDE1, active compounds read low 0.986 | locus YGL253W, strain hxk2, active compounds read low 0.99 | locus YGR078C, strain PAC10, active compounds read low 0.931 | locus YGR135W, strain pre9, active compounds read low 0.997 | locus YGR229C, strain SMI1, active compounds read low 0.83 | locus YGR252W, strain gcn5, active compounds read low 1.02 | locus YHR013C, strain ard1, active compounds read low 0.945 | locus YHR027C, strain rpn1, active compounds read low 0.992 | locus YHR030C, strain SLT2, active compounds read low 0.929 and 0.981 | locus YHR079C, strain IRE1 (second series), active compounds read low 1 | locus YHR079C, strain IRE1, active compounds read low 0.984 | locus YHR094C, strain hxt1, active compounds read low 1 | locus YHR129C, strain ARP1, active compounds read low 1 | locus YHR142W, strain chs7, active compounds read low 0.956 | locus YHR200W, strain rpn10, active compounds read low 1 | locus YIL066C, strain RNR3, active compounds read low 0.992 | locus YIL073C, strain SPO22, active compounds read low 0.872 | locus YIL125W, strain kgd1, active compounds read low 0.993 | locus YIR030C, strain dcg1, active compounds read low 0.998 | locus YJL092W, strain hpr5, active compounds read low 0.993 | locus YJL095W, strain BCK1 (second series), active compounds read low 0.967 | locus YJL095W, strain BCK1, active compounds read low 0.958 and 0.995 | locus YJL115W, strain asf1, active compounds read low 1.01 | locus YJL129C, strain trk1, active compounds read low 0.918 | locus YJL134W, strain LCB3, active compounds read low 1 | locus YJL154C, strain vps35, active compounds read low 0.993 | locus YJL166W, strain qcr8, active compounds read low 0.976 | locus YJL168C, strain set2, active compounds read low 1 | locus YJL187C, strain SWE1 (second series), active compounds read low 1.01 | locus YJL187C, strain SWE1, active compounds read low 1 | locus YJR043C, strain POL32, active compounds read low 1 | locus YJR066W, strain TOR1, active compounds read low 0.97
active: locus YJL164C, strain tpk1, active compounds read low 0.913
